Reference: the OligoGym collection

Columns and labels:
Assay in all cases: pooled miR-30 sensor sort-seq; sequence = guide strand
Settings in all cases: shRNA
[1] = biological target: C19orf43
[2] = biological target: C19orf33
[3] = biological target: C19orf26
[4] = biological target: C19orf48
[5] = biological target: C1QL1
[6] = biological target: C1orf61
[7] = biological target: C2orf82
[8] = biological target: C6orf105
[9] = biological target: C7orf11
[10] = biological target: C7orf47
[11] = biological target: C6orf58
[12] = biological target: C7orf69
[13] = biological target: C8B
[14] = biological target: CA8
[15] = biological target: CADM4
[16] = biological target: CAMK2N1
[17] = biological target: CALB1

**Q.** Which sensor-assay potency score (higher = more potent) [1] does the source give for TTGGCGAACAAGTTCACGCCGC here?
**A.** -0.437

**Q.** TCTCCTTCTTCTTCACTTTGGG was tested. Which sensor-assay potency score (higher = more potent) [2] did it give?
**A.** -0.407

**Q.** How did the sensor-assay potency score (higher = more potent) [1] turn out when TTGAACAGCTCCAGGAAGCTGC was run?
**A.** -0.652

**Q.** Which sensor-assay potency score (higher = more potent) [2] does the source give for TGAGCTTGGGATCTCCCCCGTG here?
**A.** -0.899

**Q.** For ACATCCGTGTCCGAATCGCTGG, which sensor-assay potency score (higher = more potent) [2] is on record?
**A.** -1.43

**Q.** How did the sensor-assay potency score (higher = more potent) [2] turn out when TTCTTCTTCACTTTGGGCTTCT was run?
**A.** 0.272

**Q.** Which sensor-assay potency score (higher = more potent) [2] does the source give for ATCCGTGTCCGAATCGCTGGAG here?
**A.** -0.418

**Q.** How did the sensor-assay potency score (higher = more potent) [1] turn out when TTTATCATCGTCACCGCACTGG was run?
**A.** 0.198

**Q.** TCATTGAAGGAGACCCGGCGGC was tested. Which sensor-assay potency score (higher = more potent) [3] did it give?
**A.** -0.71

**Q.** Which sensor-assay potency score (higher = more potent) [4] does the source give for TCTCCTGGGTGTGTGGCTCAGC here?
**A.** -0.768

**Q.** TCGTGGATGGTGACAATCTTGA was tested. Which sensor-assay potency score (higher = more potent) [3] did it give?
**A.** -1.35

**Q.** Which sensor-assay potency score (higher = more potent) [2] does the source give for AAGAGCTGTGGTGTCCTTGCTT here?
**A.** 0.114

**Q.** Which sensor-assay potency score (higher = more potent) [4] does the source give for TGGAGCACCAGGCCAGGCGGTG here?
**A.** -1.89

**Q.** How did the sensor-assay potency score (higher = more potent) [2] turn out when AACTTTGTGGGGACTGAGCTTG was run?
**A.** -0.364

**Q.** For TTCACTTTGGGCTTCTTGGCCT, which sensor-assay potency score (higher = more potent) [2] is on record?
**A.** -0.157

**Q.** With TCGCCTGAGTCACACTCGTGGA as the sequence, how does the sensor-assay potency score (higher = more potent) [3] read?
**A.** -1.57

**Q.** How did the sensor-assay potency score (higher = more potent) [1] turn out when AACAGCTCCAGGAAGCTGCCGT was run?
**A.** -0.55

**Q.** Which sensor-assay potency score (higher = more potent) [1] does the source give for TAATACCTCATCCTCCGTCTTC here?
**A.** -0.695

**Q.** TTGGGTCCCAGCATGAGCCTGG was tested. Which sensor-assay potency score (higher = more potent) [4] did it give?
**A.** -0.0945

**Q.** TTATCATCGTCACCGCACTGGT was tested. Which sensor-assay potency score (higher = more potent) [1] did it give?
**A.** -1.04

**Q.** How did the sensor-assay potency score (higher = more potent) [4] turn out when TCCTTGTGCACTGGGTTGGGTC was run?
**A.** -1.63

**Q.** How did the sensor-assay potency score (higher = more potent) [1] turn out when TGTTCTATGAAGTCTCACGAGG was run?
**A.** -1.02

**Q.** For TGTCCTTGAGAGCCAGGCCCAG, which sensor-assay potency score (higher = more potent) [4] is on record?
**A.** -1.6

**Q.** For TTGACCTTGAAATAGGGGCTGG, which sensor-assay potency score (higher = more potent) [3] is on record?
**A.** -0.605

**Q.** With TTGCACGTAAACTTGCCGCTGG as the sequence, how does the sensor-assay potency score (higher = more potent) [5] read?
**A.** 0.439

**Q.** Which sensor-assay potency score (higher = more potent) [6] does the source give for TTGGTCTCCCAACTTAGCCATG here?
**A.** -1.74

**Q.** For TCGTCTGTGAGCACCGCAGGGG, which sensor-assay potency score (higher = more potent) [7] is on record?
**A.** -0.778

**Q.** With TTAAATTTAAGTATCACTCTCT as the sequence, how does the sensor-assay potency score (higher = more potent) [8] read?
**A.** 1.11

**Q.** With TTTTTTCTCTAACACGCCCTGA as the sequence, how does the sensor-assay potency score (higher = more potent) [9] read?
**A.** -0.403

**Q.** With TTGGCTTATATCCACTACAGAT as the sequence, how does the sensor-assay potency score (higher = more potent) [9] read?
**A.** -1.16

**Q.** Which sensor-assay potency score (higher = more potent) [10] does the source give for TGGAGATTCATAAAATAGCGTT here?
**A.** -0.725

**Q.** How did the sensor-assay potency score (higher = more potent) [11] turn out when TTATATGATCTAATCAAGGTTG was run?
**A.** -0.152

**Q.** Which sensor-assay potency score (higher = more potent) [10] does the source give for AAGATGGTCATGTCTGGCCCAG here?
**A.** -1.42

**Q.** For TTATATCCACTACAGATACTGG, which sensor-assay potency score (higher = more potent) [9] is on record?
**A.** -1.05

**Q.** With TTTGCTCTGCATTTGATAGTTT as the sequence, how does the sensor-assay potency score (higher = more potent) [12] read?
**A.** -0.51

**Q.** How did the sensor-assay potency score (higher = more potent) [12] turn out when TTGTAGAGAAGTCCAGAGTTAA was run?
**A.** -1.47

**Q.** With AAAACTTGTAGAGAAGTCCAGA as the sequence, how does the sensor-assay potency score (higher = more potent) [12] read?
**A.** -0.425

**Q.** TTTCTGGGTCACACAAGATGGT was tested. Which sensor-assay potency score (higher = more potent) [10] did it give?
**A.** -1.07

**Q.** Which sensor-assay potency score (higher = more potent) [12] does the source give for TTGCTCTGCATTTGATAGTTTG here?
**A.** -1.46

**Q.** For TCTAATATCAACAATACCTGAT, which sensor-assay potency score (higher = more potent) [9] is on record?
**A.** 0.0324

**Q.** Which sensor-assay potency score (higher = more potent) [13] does the source give for TTAACTTTGATGATGGCTGGGT here?
**A.** 0.335

**Q.** With TTGATAGTTTGACAAAACTTGT as the sequence, how does the sensor-assay potency score (higher = more potent) [12] read?
**A.** -1.4

**Q.** How did the sensor-assay potency score (higher = more potent) [10] turn out when TGGGTCACACAAGATGGTCATG was run?
**A.** -1.71

**Q.** TTGCCCTTGCATGAACTCCAGG was tested. Which sensor-assay potency score (higher = more potent) [13] did it give?
**A.** -1.15

**Q.** With TAATTATCCAATCAAAGTCATC as the sequence, how does the sensor-assay potency score (higher = more potent) [9] read?
**A.** -1.65

**Q.** Which sensor-assay potency score (higher = more potent) [12] does the source give for TAGTTTGACAAAACTTGTAGAG here?
**A.** -0.507

**Q.** Which sensor-assay potency score (higher = more potent) [10] does the source give for TTCTGGGTCACACAAGATGGTC here?
**A.** -1.8

**Q.** With AAGTCCAGAGTTAAGAACCAGC as the sequence, how does the sensor-assay potency score (higher = more potent) [12] read?
**A.** -0.81

**Q.** ATTCATAAAATAGCGTTTCTGG was tested. Which sensor-assay potency score (higher = more potent) [10] did it give?
**A.** -0.587

**Q.** Which sensor-assay potency score (higher = more potent) [10] does the source give for TAGCGTTTCTGGGTCACACAAG here?
**A.** -0.834

**Q.** How did the sensor-assay potency score (higher = more potent) [10] turn out when TAACACAAAAATACGAACTAGC was run?
**A.** 0.2

**Q.** Which sensor-assay potency score (higher = more potent) [12] does the source give for ATAGTTTGACAAAACTTGTAGA here?
**A.** -0.39

**Q.** TAGTTTAACACAAAAATACGAA was tested. Which sensor-assay potency score (higher = more potent) [10] did it give?
**A.** -0.764

**Q.** TTGAGTATTGCTGTATTGTTGG was tested. Which sensor-assay potency score (higher = more potent) [9] did it give?
**A.** -0.097

**Q.** Which sensor-assay potency score (higher = more potent) [12] does the source give for TGATAGTTTGACAAAACTTGTA here?
**A.** -0.512

**Q.** For ATATCCACTACAGATACTGGTT, which sensor-assay potency score (higher = more potent) [9] is on record?
**A.** -0.708

**Q.** With TTTCCATCCATGACCAACTTTT as the sequence, how does the sensor-assay potency score (higher = more potent) [12] read?
**A.** -0.995

**Q.** TTTTTCTCTAACACGCCCTGAT was tested. Which sensor-assay potency score (higher = more potent) [9] did it give?
**A.** 0.0567

**Q.** How did the sensor-assay potency score (higher = more potent) [9] turn out when TTTGAGTATTGCTGTATTGTTG was run?
**A.** -0.804

**Q.** Which sensor-assay potency score (higher = more potent) [10] does the source give for TCACACAAGATGGTCATGTCTG here?
**A.** -0.315

**Q.** TTCAGCTCTCCTATCCGTGCAA was tested. Which sensor-assay potency score (higher = more potent) [12] did it give?
**A.** 0.252

**Q.** With TTCTTTTTTCTCTAACACGCCC as the sequence, how does the sensor-assay potency score (higher = more potent) [9] read?
**A.** -0.504

**Q.** Which sensor-assay potency score (higher = more potent) [12] does the source give for TTTGATAGTTTGACAAAACTTG here?
**A.** -0.171

**Q.** How did the sensor-assay potency score (higher = more potent) [9] turn out when TAAATGTTGCAAGTTATCCTAC was run?
**A.** 0.0898

**Q.** With TAAAATAGCGTTTCTGGGTCAC as the sequence, how does the sensor-assay potency score (higher = more potent) [10] read?
**A.** 0.138

**Q.** TCCAACTCATTAGACATTCTTT was tested. Which sensor-assay potency score (higher = more potent) [9] did it give?
**A.** -1.12

**Q.** For TTTATTTTAAACAGCTTGCATG, which sensor-assay potency score (higher = more potent) [13] is on record?
**A.** -0.469

**Q.** TCATAAAATAGCGTTTCTGGGT was tested. Which sensor-assay potency score (higher = more potent) [10] did it give?
**A.** -0.72

**Q.** AATTCTTCTATCTGTAGCTGGG was tested. Which sensor-assay potency score (higher = more potent) [14] did it give?
**A.** -0.112

**Q.** For TGCAACTATGAATCCTAGCAGC, which sensor-assay potency score (higher = more potent) [14] is on record?
**A.** -0.939

**Q.** TTGAAGAAGAGGGTCTGCCGGG was tested. Which sensor-assay potency score (higher = more potent) [15] did it give?
**A.** 0.128

**Q.** For TTTGCTGGTTCCTTGCAGCTGG, which sensor-assay potency score (higher = more potent) [15] is on record?
**A.** 0.149

**Q.** For TGGATGACAACTATGGACCCAT, which sensor-assay potency score (higher = more potent) [15] is on record?
**A.** -0.33

**Q.** Which sensor-assay potency score (higher = more potent) [16] does the source give for TTGTTGGTGTCCTGCAGGCGGC here?
**A.** -1.65

**Q.** How did the sensor-assay potency score (higher = more potent) [17] turn out when TTCTCTGACAGTAAGTTTGTTG was run?
**A.** -0.382

**Q.** Which sensor-assay potency score (higher = more potent) [17] does the source give for TTAGGTCTGTATACTCGGCTAA here?
**A.** -0.144

**Q.** TGTCACATCAACTTGAACCGAT was tested. Which sensor-assay potency score (higher = more potent) [17] did it give?
**A.** 0.787

**Q.** For TTTGTGTCATCAACAGTCTTGT, which sensor-assay potency score (higher = more potent) [17] is on record?
**A.** 0.294

**Q.** For TATGTATCCATTGCCGTCCTGA, which sensor-assay potency score (higher = more potent) [17] is on record?
**A.** -0.391

**Q.** For TTTCAGCTCCTTGCGGTCCCGG, which sensor-assay potency score (higher = more potent) [15] is on record?
**A.** -0.888

**Q.** How did the sensor-assay potency score (higher = more potent) [17] turn out when TAGGTCTGTATACTCGGCTAAT was run?
**A.** -1.02

**Q.** ATTCTTCTCGCACAGATCCTTC was tested. Which sensor-assay potency score (higher = more potent) [17] did it give?
**A.** -1.06

**Q.** TAAGCATAGACTTTCTTCTTTT was tested. Which sensor-assay potency score (higher = more potent) [17] did it give?
**A.** -0.786

**Q.** Which sensor-assay potency score (higher = more potent) [16] does the source give for ATCATCTTCAATAACAACCCGC here?
**A.** -0.379
